# Results published in PubChem BioAssay.
# Where “and” joins values, the source holds several entries; their conditions need not be identical. Identical values can stand only once. Calls of active or inactive are those of the source.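 The calls were made as follows, unless noted: active = normalized viability below 100% at a tested concentration; inactive = the rest.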
# Legend:
# [1] = system: Aerobactin synthetase IucA (Klebsiella pneumoniae); assay: inhibition of K. pneumoniae IucA enzyme – biochemical, Tocris library, absorbance (AID 1345561; call rule not given here;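 also: 100% = enzyme without compound and 0% = no enzyme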); details: purified IucA enzyme assay, absorbance (OD) read-out; stronger effect = lower value;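 tested at 8 µM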
# [2] = viability loss with induced miR-34 in A549 – imaging, A549 dox-inducible miR-34, nuclei and caspase counts, primary screen (AID 1347080;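 active = compounds whose cell count with miR-34 switched on is under 0.7 times the count with it off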); details: A549 miR-34 inducible, Hoechst nuclei count, 48 h
# [3] = galactose survival enhancers in mitochondrial complex I cybrids – cell-based, galactose medium, ATP luminescence, primary screen (AID 1645843;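 active = z-score of at least 1.8 in each of two replicates, scored against plate mean and spread of sample wells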;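 also: positive z means more ATP and so rescue of galactose-driven cybrid death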); details: complex I mutant cybrid cells, 72 h, stronger effect = higher value
# [4] = blockers of cellular phospholipid synthesis – cell-based, LOPAC library, screen 4, primary screen (AID 1347384; call rule not given here); details: animal cells, phospholipid biosynthesis inhibition screen; at 10 µM
# [5] = system: Hepatitis C virus NS3 helicase; assay: blockers of NS3h binding to ssDNA – biochemical, fluorescence polarization, LOPAC1280 library, primary screen (AID 687035; in the data active = inhibition above about 37%); details: Purified HCV NS3 helicase, Cy5-dT15 ssDNA binding fluorescence polarization; stronger effect = higher value; concentration not given here
# [6] = compounds altering Cy5-DNA-NS3h complex signal – biochemical, LOPAC1280, artefact control for HCV NS3 helicase inhibitor project (AID 687037; call rule not given here); details: Cy5-DNA-NS3h complex fluorescence interference counterscreen
# [7] = chitosan synthesis blockers in C. neoformans – flow cytometry, Cibacron Brilliant Red staining (AID 1347148; call rule not given here;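 also: compound exposure lasted three days at 37 degrees C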); details: Cryptococcus neoformans chitosan, stronger effect = lower value; at 10 µM unless noted
# [8] = MELAS cybrid and Rieske KO viability enhancers – cell-based, MELAS cybrids, Rieske KO mouse fibroblasts, CellTiter-Glo, primary screen (AID 1508586;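 active = mean z-score across replicates of 1.96 or higher in either the MELAS or the Rieske mutant cell line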;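 also: z relative to plate mean and SD of compound and empty wells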); details: low glucose
# [9] = drug combination growth inhibition, ovarian cancer – cell-based, oncology-focused library, rucaparib conditional, profiling panel (AID 1508598); details: patient-derived ovarian cancer cells, CellTiter-Glo viability, 144 h, stronger effect = lower value
# [10] = stronger effect = lower value, cell number ratio, induced over uninduced
# [11] = measured here: relative caspase fold change +Dox/-Dox
# [12] = measured here: total cells with miR-34 induction, stronger effect = lower value
# [13] = measured here: total cells without miR-34 induction
# [14] = MELAS cybrid survival, CellTiter-Glo 48 h, stronger effect = higher value
# [15] = Rieske KO mouse fibroblast survival, CellTiter-Glo 72 h
smiles,measurement,setting,value
CC(C)(C)n1nc(-c2cccc3ccccc23)c2c(N)ncnc21,remaining activity,[1],117% (inactive)
same,fold change,[2]; [10],0.947 (inactive)
same,fold change,[2]; [11],1.81
same,cell count,[2]; [12],3180
same,cell count,[2]; [13],3350
same,z-score,[3],-0.105 (inactive)
CC(=O)N[C@H](Cc1c[nH]c2ccccc12)C(=O)OCc1cc(C(F)(F)F)cc(C(F)(F)F)c1,remaining activity,[1],106% (inactive)
same,fold change,[2]; [10],0.923 (inactive)
same,fold change,[2]; [11],0.896
same,cell count,[2]; [12],8110
same,cell count,[2]; [13],8790
same,z-score,[3],-0.035 (inactive)
N=C(N)SCCc1ccc(OCc2ccc([N+](=O)[O-])cc2)cc1,remaining activity,[1],106% (inactive)
same,fold change,[2]; [10],0.959 (inactive)
same,fold change,[2]; [11],0.93
same,cell count,[2]; [12],5550
same,cell count,[2]; [13],5790
same,outcome,[4],inactive
same,z-score,[3],-0.76 (inactive)
Nc1nc(-c2ccc(Cl)c(Cl)c2)c(-c2ccncc2)s1,remaining activity,[1],110% (inactive)
same,fold change,[2]; [10],0.959 (inactive)
same,fold change,[2]; [11],1.23
same,cell count,[2]; [12],8510
same,cell count,[2]; [13],8870
same,z-score,[3],1.59 (inactive)
C1CCC(N=C(NC23CC4CC(CC(C4)C2)C3)N2CCOCC2)CC1,inhibition,[5],-4% (inactive)
same,fluorescence ratio (interference),[6],1 (inactive)
same,remaining activity,[1],116% (inactive)
same,fold change,[2]; [10],0.989 (inactive)
same,fold change,[2]; [11],0.888
same,cell count,[2]; [12],8260
same,cell count,[2]; [13],8350
same,fold fluorescence,[7],11.7 [at 130.9 µM] (inactive)
same,z-score,[3],-0.33 (inactive)
CN1Cc2c(C(=O)OC(C)(C)C)ncn2-c2ccsc2C1=O,remaining activity,[1],105% (inactive)
same,fold change,[2]; [10],0.89 (inactive)
same,fold change,[2]; [11],1.34
same,cell count,[2]; [12],7080
same,cell count,[2]; [13],7950
same,z-score,[3],0.15 (inactive)
CC(=O)N1CCN(C)CC1,remaining activity,[1],118% (inactive)
same,fold change,[2]; [10],0.971 (inactive)
same,fold change,[2]; [11],0.837
same,cell count,[2]; [12],8470
same,cell count,[2]; [13],8720
same,z-score,[3],0.29 (inactive)
CCCCCS(=O)(=O)CCCCCCCCCCn1c(-c2ccc(O)cc2)c(C)c2cc(O)ccc21,remaining activity,[1],96.6% (inactive)
same,fold change,[2]; [10],1.01 (inactive)
same,fold change,[2]; [11],0.732
same,cell count,[2]; [12],1420
same,cell count,[2]; [13],1410
same,z-score,[3],-0.685 (inactive)
Cc1ccc(Sc2cncc3sc(C(N)=O)cc23)cc1,remaining activity,[1],99.8% (inactive)
same,fold change,[2]; [10],0.867 (inactive) and 0.873 (inactive)
same,fold change,[2]; [11],2.32 and 1.58
same,cell count,[2]; [12],7640 and 7700
same,cell count,[2]; [13],8800 and 8820
same,z-score,[8]; [14],-0.504 (inactive)
same,z-score,[8]; [15],-0.347
same,z-score,[3],-0.625 (inactive)
Cc1ccc(-c2csc(NC(=O)c3ccccc3)n2)c(C)c1,remaining activity,[1],101% (inactive)
same,fold change,[2]; [10],0.855 (inactive) and 0.98 (inactive)
same,fold change,[2]; [11],0.603 and 0.953
same,cell count,[2]; [12],6970 and 3650
same,cell count,[2]; [13],8160 and 3730
same,z-score,[8]; [14],-0.247 (inactive)
same,z-score,[8]; [15],0.265
same,viability,"[9]; at 0.000305 µM, OCI-C5x cells, with rucaparib 10 µM, 100% = cells with rucaparib alone",125% (inactive)
same,viability,"[9]; at 0.000305 µM, OCI-C5x cells, without rucaparib",121% (inactive)
same,viability,"[9]; at 0.000305 µM, OCI-P5x cells, with rucaparib 20 µM, 100% = cells with rucaparib alone",102% (inactive)
same,viability,"[9]; at 0.000305 µM, OCI-P5x cells, without rucaparib",106% (inactive)
same,viability,"[9]; at 0.00122 µM, OCI-C5x cells, with rucaparib 10 µM, 100% = cells with rucaparib alone",119% (inactive)
same,viability,"[9]; at 0.00122 µM, OCI-C5x cells, without rucaparib",117% (inactive)
same,viability,"[9]; at 0.00122 µM, OCI-P5x cells, with rucaparib 20 µM, 100% = cells with rucaparib alone",99.9% (active)
same,viability,"[9]; at 0.00122 µM, OCI-P5x cells, without rucaparib",101% (inactive)
same,viability,"[9]; at 0.00488 µM, OCI-C5x cells, with rucaparib 10 µM, 100% = cells with rucaparib alone",132% (inactive)
same,viability,"[9]; at 0.00488 µM, OCI-C5x cells, without rucaparib",125% (inactive)
same,viability,"[9]; at 0.00488 µM, OCI-P5x cells, with rucaparib 20 µM, 100% = cells with rucaparib alone",98.6% (active)
same,viability,"[9]; at 0.00488 µM, OCI-P5x cells, without rucaparib",105% (inactive)
same,viability,"[9]; at 0.0195 µM, OCI-C5x cells, with rucaparib 10 µM, 100% = cells with rucaparib alone",115% (inactive)
same,viability,"[9]; at 0.0195 µM, OCI-C5x cells, without rucaparib",113% (inactive)
same,viability,"[9]; at 0.0195 µM, OCI-P5x cells, with rucaparib 20 µM, 100% = cells with rucaparib alone",102% (inactive)
same,viability,"[9]; at 0.0195 µM, OCI-P5x cells, without rucaparib",98.4% (active)
same,viability,"[9]; at 0.0781 µM, OCI-C5x cells, with rucaparib 10 µM, 100% = cells with rucaparib alone",125% (inactive)
same,viability,"[9]; at 0.0781 µM, OCI-C5x cells, without rucaparib",117% (inactive)
same,viability,"[9]; at 0.0781 µM, OCI-P5x cells, with rucaparib 20 µM, 100% = cells with rucaparib alone",103% (inactive)
same,viability,"[9]; at 0.0781 µM, OCI-P5x cells, without rucaparib",103% (inactive)
same,viability,"[9]; at 0.313 µM, OCI-C5x cells, with rucaparib 10 µM, 100% = cells with rucaparib alone",123% (inactive)
same,viability,"[9]; at 0.313 µM, OCI-C5x cells, without rucaparib",116% (inactive)
same,viability,"[9]; at 0.313 µM, OCI-P5x cells, with rucaparib 20 µM, 100% = cells with rucaparib alone",100% (inactive)
same,viability,"[9]; at 0.313 µM, OCI-P5x cells, without rucaparib",99.4% (active)
same,viability,"[9]; at 1.25 µM, OCI-C5x cells, with rucaparib 10 µM, 100% = cells with rucaparib alone",131% (inactive)
same,viability,"[9]; at 1.25 µM, OCI-C5x cells, without rucaparib",112% (inactive)
same,viability,"[9]; at 1.25 µM, OCI-P5x cells, with rucaparib 20 µM, 100% = cells with rucaparib alone",98.2% (active)
same,viability,"[9]; at 1.25 µM, OCI-P5x cells, without rucaparib",103% (inactive)
same,viability,"[9]; at 5 µM, OCI-C5x cells, with rucaparib 10 µM, 100% = cells with rucaparib alone",155% (inactive)
same,viability,"[9]; at 5 µM, OCI-C5x cells, without rucaparib",115% (inactive)
same,viability,"[9]; at 5 µM, OCI-P5x cells, with rucaparib 20 µM, 100% = cells with rucaparib alone",91.8% (active)
same,viability,"[9]; at 5 µM, OCI-P5x cells, without rucaparib",100% (inactive)
same,z-score,[3],-0.675 (inactive)
O=C(CCCCCN1C(=O)c2cccc3cccc(c23)C1=O)NO,remaining activity,[1],87.2% (inactive)
same,fold change,[2]; [10],0.869 (inactive) and 1.23 (inactive)
same,fold change,[2]; [11],0.881 and 1.17
same,cell count,[2]; [12],1710 and 2290
same,cell count,[2]; [13],1970 and 1860
same,z-score,[8]; [14],1.18 (inactive)
same,z-score,[8]; [15],1.2
same,z-score,[3],-0.53 (inactive)
Cc1c(C(=O)NC2CCCCC2)sc2nc3ccc(N)cc3n12,remaining activity,[1],120% (inactive)
same,fold change,[2]; [10],0.889 (inactive)
same,fold change,[2]; [11],1.46
same,cell count,[2]; [12],5970
same,cell count,[2]; [13],6720
same,z-score,[3],-0.625 (inactive)
COC(=O)C1=C(C)NC(C)=C([N+](=O)[O-])[C@H]1c1ccccc1C(F)(F)F,remaining activity,[1],113% (inactive)
same,fold change,[2]; [10],0.834 (inactive)
same,fold change,[2]; [11],1.13
same,cell count,[2]; [12],7130
same,cell count,[2]; [13],8550
same,fold fluorescence,[7],5.36 [at 140.3 µM] (inactive)
same,z-score,[3],-0.645 (inactive)
Cc1cc(F)c(Nc2ncnc3cc(OCc4ccccc4)ccc23)cc1O,remaining activity,[1],105% (inactive)
same,fold change,[2]; [10],0.94 (inactive) and 0.947 (inactive)
same,fold change,[2]; [11],0.62 and 2.22
same,cell count,[2]; [12],7080 and 7020
same,cell count,[2]; [13],7530 and 7420
same,z-score,[8]; [14],0.202 (inactive)
same,z-score,[8]; [15],0.0931
same,z-score,[3],1.85 (inactive)
